Compound in this assay: c1cn2cc(-c3ccc4cn[nH]c4c3)nc(Nc3ccc(N4CCOCC4)cc3)c2n1 [entospletinib]
Put plainly: log2 fold change, soluble protein after heating vs DMSO (PISA); higher = thermal stabilisation; K562 cells, 10 uM, 30 min; active = over 0.2 and 3.5 SD of the protein, either way, in both replicates (recomputed). In short, it runs like this:
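K562 cells at 2×10^6 cells/mL were exposed to 10 μM compound for 30 min, then aliquots were heated for 3 min across 48°C-58°C, pooled, and extracted in PBS containing 0.5% NP-40 at 4°C. The supernatant after 21,000xg for 90 min was taken as soluble protein and measured by TMTpro 16plex LC-MS/MS with channel sums equalised. Thermal stability is reported relative to control samples, with values from duplicates. Fold changes are given on a log2 scale.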

The full data set covers some 7,900 targets. This sample favours those with a hit. About 0.6% of all pairs of compound and target were hits. Unmarked numbers belong to inactive results.

Sequence of UniProt P20226 (P20226 whole entry, looked up): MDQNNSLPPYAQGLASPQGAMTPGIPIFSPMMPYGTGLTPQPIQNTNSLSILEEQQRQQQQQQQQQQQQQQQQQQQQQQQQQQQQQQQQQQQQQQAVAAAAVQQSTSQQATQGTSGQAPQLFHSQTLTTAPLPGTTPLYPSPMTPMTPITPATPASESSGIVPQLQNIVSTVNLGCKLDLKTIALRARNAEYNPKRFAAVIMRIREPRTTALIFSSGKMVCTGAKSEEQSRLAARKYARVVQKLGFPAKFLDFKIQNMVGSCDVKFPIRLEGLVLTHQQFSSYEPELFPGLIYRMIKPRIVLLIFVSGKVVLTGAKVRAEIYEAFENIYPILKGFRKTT
Sequence of UniProt P27105 (P27105 whole entry, looked up): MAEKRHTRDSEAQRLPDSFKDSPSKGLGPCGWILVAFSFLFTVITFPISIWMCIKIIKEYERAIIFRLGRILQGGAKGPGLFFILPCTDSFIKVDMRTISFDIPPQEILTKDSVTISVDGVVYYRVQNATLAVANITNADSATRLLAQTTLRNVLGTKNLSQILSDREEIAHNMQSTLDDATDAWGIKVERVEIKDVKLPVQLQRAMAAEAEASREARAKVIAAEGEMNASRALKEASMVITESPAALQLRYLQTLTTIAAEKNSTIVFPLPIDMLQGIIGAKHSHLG
Sequence of UniProt Q07157 (Q07157 whole entry, looked up): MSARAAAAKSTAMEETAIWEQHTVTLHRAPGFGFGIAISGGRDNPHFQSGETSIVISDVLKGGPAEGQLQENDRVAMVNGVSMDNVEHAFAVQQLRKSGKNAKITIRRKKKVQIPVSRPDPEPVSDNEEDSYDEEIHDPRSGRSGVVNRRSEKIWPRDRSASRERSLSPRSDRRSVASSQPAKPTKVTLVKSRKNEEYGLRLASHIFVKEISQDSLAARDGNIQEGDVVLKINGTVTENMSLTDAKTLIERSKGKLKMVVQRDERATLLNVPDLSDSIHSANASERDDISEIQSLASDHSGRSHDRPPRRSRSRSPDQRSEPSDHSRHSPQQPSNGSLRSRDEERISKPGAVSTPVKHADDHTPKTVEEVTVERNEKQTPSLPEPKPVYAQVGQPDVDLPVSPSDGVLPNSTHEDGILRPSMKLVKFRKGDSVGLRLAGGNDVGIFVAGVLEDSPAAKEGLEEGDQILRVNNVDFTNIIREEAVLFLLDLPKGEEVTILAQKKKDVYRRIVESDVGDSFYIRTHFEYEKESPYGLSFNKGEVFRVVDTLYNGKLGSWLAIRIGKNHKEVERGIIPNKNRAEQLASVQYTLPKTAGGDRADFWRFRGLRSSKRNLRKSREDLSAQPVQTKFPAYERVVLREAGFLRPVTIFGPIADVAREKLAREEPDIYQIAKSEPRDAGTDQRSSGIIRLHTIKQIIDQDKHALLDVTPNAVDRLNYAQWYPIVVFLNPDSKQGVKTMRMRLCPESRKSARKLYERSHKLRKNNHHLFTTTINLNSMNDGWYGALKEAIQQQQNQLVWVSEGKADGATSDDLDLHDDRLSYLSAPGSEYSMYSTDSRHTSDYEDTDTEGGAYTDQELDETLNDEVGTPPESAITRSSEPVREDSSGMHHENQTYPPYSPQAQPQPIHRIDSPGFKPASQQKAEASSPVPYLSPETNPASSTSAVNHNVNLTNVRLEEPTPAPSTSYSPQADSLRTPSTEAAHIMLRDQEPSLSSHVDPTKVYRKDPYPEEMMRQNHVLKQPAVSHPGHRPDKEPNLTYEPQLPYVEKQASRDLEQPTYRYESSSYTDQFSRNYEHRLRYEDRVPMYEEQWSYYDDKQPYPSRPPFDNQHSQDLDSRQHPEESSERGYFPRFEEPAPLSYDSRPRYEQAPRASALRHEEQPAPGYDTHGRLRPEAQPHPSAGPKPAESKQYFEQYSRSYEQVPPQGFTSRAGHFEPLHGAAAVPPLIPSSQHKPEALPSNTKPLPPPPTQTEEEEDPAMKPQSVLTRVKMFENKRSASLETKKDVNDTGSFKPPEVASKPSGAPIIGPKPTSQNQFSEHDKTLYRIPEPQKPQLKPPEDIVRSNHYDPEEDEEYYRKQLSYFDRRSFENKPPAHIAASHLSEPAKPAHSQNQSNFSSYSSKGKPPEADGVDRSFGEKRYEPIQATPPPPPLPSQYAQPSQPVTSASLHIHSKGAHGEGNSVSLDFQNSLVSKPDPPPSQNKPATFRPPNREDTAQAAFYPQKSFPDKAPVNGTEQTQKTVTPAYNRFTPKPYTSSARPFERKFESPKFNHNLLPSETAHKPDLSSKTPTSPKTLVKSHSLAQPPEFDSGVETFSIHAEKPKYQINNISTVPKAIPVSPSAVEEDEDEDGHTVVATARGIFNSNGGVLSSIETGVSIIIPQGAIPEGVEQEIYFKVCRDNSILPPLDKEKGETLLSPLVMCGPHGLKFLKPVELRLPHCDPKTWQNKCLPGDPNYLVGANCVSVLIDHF
Sequence of UniProt Q9Y5B9 (Q9Y5B9 whole entry, looked up): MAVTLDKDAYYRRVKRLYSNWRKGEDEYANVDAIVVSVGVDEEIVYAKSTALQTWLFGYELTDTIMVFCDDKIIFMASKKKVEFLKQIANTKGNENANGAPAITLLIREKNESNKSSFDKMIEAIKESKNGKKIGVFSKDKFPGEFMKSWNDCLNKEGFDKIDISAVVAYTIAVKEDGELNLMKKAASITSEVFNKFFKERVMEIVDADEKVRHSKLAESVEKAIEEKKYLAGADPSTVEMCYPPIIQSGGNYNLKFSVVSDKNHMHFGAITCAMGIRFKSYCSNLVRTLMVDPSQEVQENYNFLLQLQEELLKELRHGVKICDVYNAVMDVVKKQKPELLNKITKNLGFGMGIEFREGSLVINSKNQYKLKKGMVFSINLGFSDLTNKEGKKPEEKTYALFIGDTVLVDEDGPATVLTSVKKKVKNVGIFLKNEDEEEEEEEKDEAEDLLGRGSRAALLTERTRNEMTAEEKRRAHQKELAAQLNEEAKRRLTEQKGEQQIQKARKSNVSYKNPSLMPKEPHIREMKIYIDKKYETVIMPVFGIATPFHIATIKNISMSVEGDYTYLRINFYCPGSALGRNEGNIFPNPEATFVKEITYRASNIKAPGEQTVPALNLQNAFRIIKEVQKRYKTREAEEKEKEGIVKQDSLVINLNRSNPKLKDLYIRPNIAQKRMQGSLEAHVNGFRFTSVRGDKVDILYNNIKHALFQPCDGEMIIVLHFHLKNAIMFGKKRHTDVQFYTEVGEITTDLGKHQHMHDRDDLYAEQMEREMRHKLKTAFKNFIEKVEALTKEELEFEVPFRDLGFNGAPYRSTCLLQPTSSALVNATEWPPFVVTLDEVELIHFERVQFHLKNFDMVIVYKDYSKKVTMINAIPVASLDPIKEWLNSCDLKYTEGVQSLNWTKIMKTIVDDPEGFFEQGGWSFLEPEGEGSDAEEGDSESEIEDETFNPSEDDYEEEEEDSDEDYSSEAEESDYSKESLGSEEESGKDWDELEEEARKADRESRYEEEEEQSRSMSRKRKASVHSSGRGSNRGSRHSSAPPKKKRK
Sequence of UniProt P55061 (P55061 whole entry, looked up): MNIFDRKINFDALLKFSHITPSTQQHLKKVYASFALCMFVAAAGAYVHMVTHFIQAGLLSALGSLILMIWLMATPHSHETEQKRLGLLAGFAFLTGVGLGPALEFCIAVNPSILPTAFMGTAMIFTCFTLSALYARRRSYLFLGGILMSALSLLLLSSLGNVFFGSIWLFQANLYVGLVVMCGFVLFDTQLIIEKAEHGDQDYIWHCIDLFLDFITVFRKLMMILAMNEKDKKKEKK
Sequence of UniProt Q9Y5J6 (Q9Y5J6 whole entry, looked up): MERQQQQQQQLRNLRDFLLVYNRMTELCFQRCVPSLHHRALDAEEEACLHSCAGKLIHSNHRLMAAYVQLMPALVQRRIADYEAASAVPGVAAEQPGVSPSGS
Sequence of UniProt Q96QD8 (Q96QD8 whole entry, looked up): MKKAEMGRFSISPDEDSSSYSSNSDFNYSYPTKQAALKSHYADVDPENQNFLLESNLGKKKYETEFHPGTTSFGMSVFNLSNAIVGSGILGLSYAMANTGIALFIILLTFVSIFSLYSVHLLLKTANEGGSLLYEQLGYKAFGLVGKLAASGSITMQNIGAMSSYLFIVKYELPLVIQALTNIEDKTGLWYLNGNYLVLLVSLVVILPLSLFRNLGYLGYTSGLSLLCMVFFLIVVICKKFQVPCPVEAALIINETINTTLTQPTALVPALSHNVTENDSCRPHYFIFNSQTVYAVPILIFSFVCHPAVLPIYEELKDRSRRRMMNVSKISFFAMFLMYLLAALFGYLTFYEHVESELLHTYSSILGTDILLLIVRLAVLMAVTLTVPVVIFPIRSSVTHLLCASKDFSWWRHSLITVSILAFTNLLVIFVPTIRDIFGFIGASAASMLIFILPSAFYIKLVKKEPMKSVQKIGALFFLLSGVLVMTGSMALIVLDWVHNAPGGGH
Sequence of UniProt P63165 (P63165 whole entry, looked up): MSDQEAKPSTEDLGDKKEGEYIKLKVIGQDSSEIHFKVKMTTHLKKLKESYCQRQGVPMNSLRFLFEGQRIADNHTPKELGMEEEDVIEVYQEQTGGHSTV
Sequence of UniProt Q15527 (Q15527 whole entry, looked up): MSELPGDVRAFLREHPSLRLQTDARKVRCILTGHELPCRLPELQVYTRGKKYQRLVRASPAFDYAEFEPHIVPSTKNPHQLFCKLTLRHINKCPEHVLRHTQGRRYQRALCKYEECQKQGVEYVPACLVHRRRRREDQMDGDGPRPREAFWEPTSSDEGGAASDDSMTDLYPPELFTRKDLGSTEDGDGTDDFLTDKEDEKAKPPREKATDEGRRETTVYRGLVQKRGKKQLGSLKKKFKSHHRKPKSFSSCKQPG
Sequence of UniProt Q9BVV7 (Q9BVV7 whole entry, looked up): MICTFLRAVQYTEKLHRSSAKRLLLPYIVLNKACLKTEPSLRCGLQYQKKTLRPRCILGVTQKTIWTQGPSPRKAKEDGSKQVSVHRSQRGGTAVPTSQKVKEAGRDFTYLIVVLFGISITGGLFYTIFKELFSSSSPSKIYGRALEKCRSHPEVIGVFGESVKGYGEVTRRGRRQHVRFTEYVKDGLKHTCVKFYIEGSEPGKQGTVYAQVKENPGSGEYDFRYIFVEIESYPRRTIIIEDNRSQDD

With TARS2 (UniProt Q9BW92), the log2 fold change was -0.072.
To STOM (UniProt P27105) belongs 0.048.
For TBC1D9B (UniProt Q66K14), the log2 fold change is 0.138.
As to TATDN2 (UniProt Q93075), the log2 fold change was -0.046.
To STAT6 (UniProt P42226) belongs -0.052; to TM7SF3 (UniProt Q9NS93), -0.081.
As to SLC38A7 (UniProt Q9NVC3), the log2 fold change was 0.004.
With SLC38A9 (UniProt Q8NBW4), the log2 fold change is 0.019.
The value for SLC38A2 (UniProt Q96QD8) was -0.02; that for SLC25A36 (UniProt Q96CQ1) was 0.022; that for SNRPB2 (UniProt P08579) was -0.026.
The value for SPTBN1 (UniProt Q01082) was 0.024; that for TIMM21 (UniProt Q9BVV7) was 0.017; that for ST6GAL1 (UniProt P15907) was 0.098.
The value for TAX1BP1 (UniProt Q86VP1) was 0.029; that for SPAST (UniProt Q9UBP0) was 0.
Turning to SLC9A6 isoform 2 (UniProt Q92581), the log2 fold change is -0.004.
To TARBP1 (UniProt Q13395) belongs 0.043; to TGFBI (UniProt Q15582), 0.063; to TBC1D20 isoform 3 (UniProt Q96BZ9), -0.065.
On to TBC1D2 (UniProt Q9BYX2), for which the log2 fold change is -0.015.
On to SPTBN4 (UniProt Q9H254), for which the log2 fold change is 0.
The value for SRXN1 (UniProt Q9BYN0) was -0.079; that for SLC7A6 (UniProt Q92536) was 0.031; that for TACC2 (UniProt O95359) was -0.009.
For TIMM10B (UniProt Q9Y5J6), the log2 fold change was 0.045.
The value for TGFBR1 isoform 2 (UniProt P36897) was -0.018.
The value for SPAG9 isoform 4 (UniProt O60271) was 0.003; that for SSB (UniProt P05455) was -0.051.
To TBC1D23 (UniProt Q9NUY8) belongs -0.045; to STARD7 (UniProt Q9NQZ5), -0.052.
As to TCOF1 isoform 3 (UniProt Q13428), the log2 fold change was 0.399.
To SPR (UniProt P35270) belongs 0.057; to SUPT16H (UniProt Q9Y5B9), -0.055.
The value for SRCAP (UniProt Q6ZRS2) was 0.029.
To SPINDOC (UniProt Q9BUA3) belongs 0.018; to STAT5A (UniProt P42229), -0.087.
Consider TMBIM6 isoform 2 (UniProt P55061), for which the log2 fold change is -0.038.
The value for SPPL2B (UniProt Q8TCT7) was -0.056.
The value for SUMO1 (UniProt P63165) was 0.038.
For TAOK1 (UniProt Q7L7X3), the log2 fold change is -0.009.
The value for STK11IP (UniProt Q8N1F8) was 0.036; that for SURF2 (UniProt Q15527) was 0.047; that for SOAT1 (UniProt P35610) was 0.079.
To TIMM44 (UniProt O43615) belongs -0.036; to SNRK (UniProt Q9NRH2), -0.27.
To SYK (UniProt P43405) belongs 0.015.
As to SRC isoform 2 (UniProt P12931), the log2 fold change is 0.02.
The value for THRAP3 (UniProt Q9Y2W1) was 0.09; that for SSR3 isoform 2 (UniProt Q9UNL2) was -0.012.
To SNX15 (UniProt Q9NRS6) belongs 0.124.
The value for SRSF10 (UniProt O75494) was 0.235; that for SNRNP40 (UniProt Q96DI7) was -0.025.
In the case of SLC39A11 (UniProt Q8N1S5), the log2 fold change is -0.458 (active).
The value for SLC30A10 (UniProt Q6XR72) was 0.01; that for TJP1 (UniProt Q07157) was 0.009.
The value for TAOK2 (UniProt Q9UL54) was -0.038; that for SPG11 (UniProt Q96JI7) was 0.185; that for SURF1 (UniProt Q15526) was 0.029.
As for SNX6 (UniProt Q9UNH7), the log2 fold change is -0.019.
SLC30A7 (UniProt Q8NEW0): the log2 fold change was -0.201.
To TFR2 (UniProt Q9UP52) belongs 0.052.
The value for TBP (UniProt P20226) was 0.012; that for SUGP1 (UniProt Q8IWZ8) was -0.04; that for SNX9 (UniProt Q9Y5X1) was -0.01.
To SRP68 (UniProt Q9UHB9) belongs 0.091; to SP2 (UniProt Q02086), 0.07; to SNX1 (UniProt Q13596), -0.002.
SLIRP (UniProt Q9GZT3): the log2 fold change was 0.134.
The value for SLC46A1 (UniProt Q96NT5) was 0.078.

The values are drawn from the supplement of paper PMC10849652.
